Targets include RELARELA (p65 homodimer) (Homo sapiens, UniProt Q04206 1-307); p50p50 homodimer (Homo sapiens, UniProt P19838 7-356); RELB subunit;p50 subunit (Homo sapiens;Homo sapiens, UniProt Q01201;P19838 120-401;7-356).
What all share (assay): protein binding microarray; high values mean tight binding
Common to all, as to conditions: dsDNA, one strand shown

In the next assay the target is T1, p52p52 homodimer (Homo sapiens, UniProt Q00653 4-332).
T1 sequence: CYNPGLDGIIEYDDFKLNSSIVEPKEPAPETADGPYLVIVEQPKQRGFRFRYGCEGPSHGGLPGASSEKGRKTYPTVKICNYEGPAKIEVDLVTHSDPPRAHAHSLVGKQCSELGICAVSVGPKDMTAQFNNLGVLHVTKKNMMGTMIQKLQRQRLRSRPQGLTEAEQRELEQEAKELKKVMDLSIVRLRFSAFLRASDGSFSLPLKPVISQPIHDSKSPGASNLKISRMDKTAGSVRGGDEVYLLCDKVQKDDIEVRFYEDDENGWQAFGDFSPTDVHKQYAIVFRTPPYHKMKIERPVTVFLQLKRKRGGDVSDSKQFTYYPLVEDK

The target in assay [1] is RELA (p65) subunit of heterodimer;p50 subunit (Homo sapiens;Homo sapiens, UniProt Q04206;P19838 1-307;7-356).
Assay [2] concerns the target RELA (p65) subunit of heterodimer;p52 subunit (Homo sapiens;Homo sapiens, UniProt Q04206;Q00653 1-307;4-332).
A further assay deals with T2, RELB subunit;p52 subunit (Homo sapiens;Homo sapiens, UniProt Q01201;Q00653 120-401;4-332).
T2 sequence 1: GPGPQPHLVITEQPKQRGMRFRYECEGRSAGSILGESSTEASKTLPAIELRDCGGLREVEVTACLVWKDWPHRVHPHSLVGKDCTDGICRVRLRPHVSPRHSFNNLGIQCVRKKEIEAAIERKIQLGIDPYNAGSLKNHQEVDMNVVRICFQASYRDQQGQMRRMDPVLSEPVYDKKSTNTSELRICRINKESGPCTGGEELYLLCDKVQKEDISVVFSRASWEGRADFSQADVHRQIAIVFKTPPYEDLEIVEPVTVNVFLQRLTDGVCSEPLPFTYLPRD
T2 sequence 2: T1 sequence

Assay [3] concerns the target C-Rel subunit;p50 subunit (Homo sapiens;Homo sapiens, UniProt Q04864;P19838 1-285;7-356).
In assay [4] the target is T3, C-Rel subunit;p52 subunit (Homo sapiens;Homo sapiens, UniProt Q04864;Q00653 1-285;4-332).
T3 sequence 1: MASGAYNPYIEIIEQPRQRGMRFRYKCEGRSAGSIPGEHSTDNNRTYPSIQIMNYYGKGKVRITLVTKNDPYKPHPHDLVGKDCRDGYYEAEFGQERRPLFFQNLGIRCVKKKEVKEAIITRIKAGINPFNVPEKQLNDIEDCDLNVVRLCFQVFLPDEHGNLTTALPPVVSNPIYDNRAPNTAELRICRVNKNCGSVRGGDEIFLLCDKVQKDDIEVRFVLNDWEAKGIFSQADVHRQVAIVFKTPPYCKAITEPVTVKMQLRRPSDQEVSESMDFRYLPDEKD
T3 sequence 2: T1 sequence

Sequence of p50p50 homodimer (P19838 7-356): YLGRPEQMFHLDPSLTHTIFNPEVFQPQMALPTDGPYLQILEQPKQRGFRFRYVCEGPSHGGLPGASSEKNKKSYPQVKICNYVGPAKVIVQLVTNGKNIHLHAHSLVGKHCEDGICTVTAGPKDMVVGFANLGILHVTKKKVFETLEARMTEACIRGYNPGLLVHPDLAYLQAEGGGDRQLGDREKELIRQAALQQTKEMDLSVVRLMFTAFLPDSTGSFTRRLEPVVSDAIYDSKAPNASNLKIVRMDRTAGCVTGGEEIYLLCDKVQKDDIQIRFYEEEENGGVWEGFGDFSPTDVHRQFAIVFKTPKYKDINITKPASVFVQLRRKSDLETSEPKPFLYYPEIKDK
Sequence of RELARELA (p65 homodimer) (Q04206 1-307): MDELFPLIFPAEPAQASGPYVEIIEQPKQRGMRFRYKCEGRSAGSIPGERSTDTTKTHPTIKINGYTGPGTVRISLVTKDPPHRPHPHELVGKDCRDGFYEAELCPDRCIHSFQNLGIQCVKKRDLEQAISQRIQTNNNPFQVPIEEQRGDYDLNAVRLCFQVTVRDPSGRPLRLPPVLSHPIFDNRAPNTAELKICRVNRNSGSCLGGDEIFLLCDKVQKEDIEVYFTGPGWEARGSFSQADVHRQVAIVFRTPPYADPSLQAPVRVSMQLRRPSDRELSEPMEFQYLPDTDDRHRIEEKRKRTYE
Sequence of RELA (p65) subunit of heterodimer;p50 subunit (Q04206 1-307, chain 1 of 2): as the sequence (Q04206 1-307) above
Sequence of RELA (p65) subunit of heterodimer;p50 subunit (P19838 7-356, chain 2 of 2): as the sequence (P19838 7-356) above

As to GAGGATTCCCC, the binding signal in the assay with RELARELA (p65 homodimer) was determined as 2 z-score; in the assay with p50p50 homodimer, 1.1 z-score; with p52p52 homodimer it was 2.67 z-score; in [1], 2.18 z-score; in assay [2], 2.19 z-score; with RELB subunit;p50 subunit, 2.43 z-score. Further, the binding signal was found to be 2.09 z-score in the assay with RELB subunit;p52 subunit, 1.54 z-score in [3] and 2.11 z-score in [4].

For GGAGGGATCCT, the binding signal is -0.405 z-score with RELARELA (p65 homodimer); -1.1 z-score with p50p50 homodimer; -0.254 z-score with p52p52 homodimer; -0.619 z-score in assay [1]; -0.58 z-score in assay [2]; -0.707 z-score in the assay with RELB subunit;p50 subunit. Further, the binding signal was -0.517 z-score with RELB subunit;p52 subunit, -1.01 z-score in [3] and -0.454 z-score in [4].

As to CAGTAAATCCT, the binding signal was -0.441 z-score with RELARELA (p65 homodimer); -1.23 z-score with p50p50 homodimer; -0.605 z-score with p52p52 homodimer; -0.903 z-score in assay [1]; -0.822 z-score in [2]; -0.822 z-score with RELB subunit;p50 subunit. Also, the binding signal was -0.598 z-score in the assay with RELB subunit;p52 subunit, -1.01 z-score in [3] and -0.81 z-score in assay [4].

As for AGGTGCGTCCT, the binding signal with RELARELA (p65 homodimer) was -0.881 z-score; with p50p50 homodimer it was -0.757 z-score; with p52p52 homodimer, -0.281 z-score; in assay [1], -0.82 z-score; in assay [2], -0.633 z-score; in the assay with RELB subunit;p50 subunit, -0.695 z-score. The binding signal with RELB subunit;p52 subunit was -0.608 z-score; in assay [3] it was -1.1 z-score; in assay [4] it was -0.46 z-score.

For the sequence CGGGTTACCCT, the binding signal in the assay with RELARELA (p65 homodimer) was 0.242 z-score; with p50p50 homodimer, -0.264 z-score; with p52p52 homodimer, -0.0855 z-score; in assay [1], -0.112 z-score; in assay [2], -0.124 z-score; with RELB subunit;p50 subunit, 0.063 z-score. In addition, the binding signal in the assay with RELB subunit;p52 subunit was -0.22 z-score; in assay [3], -0.0809 z-score; in assay [4], -0.0258 z-score.

Turning to AAGGTACTCCC, the binding signal in the assay with RELARELA (p65 homodimer) was -0.19 z-score; with p50p50 homodimer it was 0.76 z-score; in the assay with p52p52 homodimer it was 0.735 z-score; in [1] it was 0.376 z-score; in [2], 0.386 z-score; with RELB subunit;p50 subunit, 0.54 z-score. In addition, the binding signal with RELB subunit;p52 subunit was found to be 0.302 z-score; in assay [3] it was 0.206 z-score; in assay [4], 0.449 z-score.

For the sequence CGGAAATTCCC, the binding signal with RELARELA (p65 homodimer) stood at 4.22 z-score; with p50p50 homodimer, 1.06 z-score; with p52p52 homodimer, 2.53 z-score; in [1] it was 2.23 z-score; in assay [2], 2.39 z-score; with RELB subunit;p50 subunit it was 1.19 z-score. Moreover, the binding signal in the assay with RELB subunit;p52 subunit worked out at 2.04 z-score; in assay [3] it was 2.28 z-score; in [4], 2.88 z-score.

Turning to AAGTAGTCCCC, the binding signal is 0.275 z-score in the assay with RELARELA (p65 homodimer); 1.21 z-score with p50p50 homodimer; 1 z-score with p52p52 homodimer; 1.09 z-score in [1]; 1.01 z-score in [2]; 1.36 z-score with RELB subunit;p50 subunit. For the same sequence, the figures for the binding signal (with RELB subunit;p52 subunit; in assay [3]; in [4]) were 1.04 z-score, 1.07 z-score and 0.58 z-score, respectively.

As to CGGTGAGCCCC, the binding signal was -0.508 z-score with RELARELA (p65 homodimer); 0.0715 z-score in the assay with p50p50 homodimer; -0.0385 z-score in the assay with p52p52 homodimer; -0.0467 z-score in assay [1]; 0.0767 z-score in assay [2]; -0.0666 z-score with RELB subunit;p50 subunit. Moreover, the binding signal in the assay with RELB subunit;p52 subunit amounted to 0.236 z-score; in assay [3] it was 0.3 z-score; in assay [4], 0.314 z-score.

As to GAGAACTCCCC, the binding signal is 0.725 z-score with RELARELA (p65 homodimer); 1.15 z-score in the assay with p50p50 homodimer; 1.06 z-score in the assay with p52p52 homodimer; 1.34 z-score in [1]; 1.05 z-score in assay [2]; 1.1 z-score with RELB subunit;p50 subunit. In addition, the binding signal with RELB subunit;p52 subunit worked out at 0.794 z-score; in assay [3], 0.916 z-score; in assay [4], 0.92 z-score.

As for GGGGGCCTCCC, the binding signal with RELARELA (p65 homodimer) came to 0.3 z-score; with p50p50 homodimer it was 0.557 z-score; with p52p52 homodimer it was 2.41 z-score; in assay [1] it was 1.24 z-score; in assay [2], 1.91 z-score; with RELB subunit;p50 subunit, 1.21 z-score. Also, the binding signal with RELB subunit;p52 subunit stood at 1.09 z-score; in assay [3] it was 1 z-score; in assay [4], 1.46 z-score.

AAAGTGGTCCC: the binding signal was -0.237 z-score in the assay with RELARELA (p65 homodimer); 0.456 z-score with p50p50 homodimer; 0.16 z-score with p52p52 homodimer; -0.319 z-score in [1]; -0.267 z-score in assay [2]; 0.24 z-score with RELB subunit;p50 subunit. The values for the binding signal (with RELB subunit;p52 subunit; in assay [3]; in [4]) were -0.0596 z-score, -0.25 z-score and -0.422 z-score, respectively.

On to GGGGGCGCCCT, for which the binding signal was determined as 0.992 z-score with RELARELA (p65 homodimer); 0.922 z-score in the assay with p50p50 homodimer; 1.68 z-score with p52p52 homodimer; 1.43 z-score in assay [1]; 1.58 z-score in assay [2]; 1.12 z-score in the assay with RELB subunit;p50 subunit. The values for the binding signal (with RELB subunit;p52 subunit; in assay [3]; in assay [4]) were 1.33 z-score, 0.776 z-score and 1.34 z-score, respectively.

For CGAGATTTCCC, the binding signal with RELARELA (p65 homodimer) was 1.93 z-score; in the assay with p50p50 homodimer it was 0.975 z-score; with p52p52 homodimer it was 0.882 z-score; in [1] it was 1.43 z-score; in assay [2], 1.06 z-score; with RELB subunit;p50 subunit, 0.804 z-score. For the same sequence, the binding signal was found to be 0.926 z-score with RELB subunit;p52 subunit, 1.31 z-score in assay [3] and 0.887 z-score in [4].

With CGAGGCATCCC, the binding signal in the assay with RELARELA (p65 homodimer) was -0.716 z-score; with p50p50 homodimer it was -1.34 z-score; with p52p52 homodimer it was -0.635 z-score; in assay [1], -1.05 z-score; in assay [2], -0.831 z-score; in the assay with RELB subunit;p50 subunit, -0.973 z-score. In addition, the values for the binding signal (in the assay with RELB subunit;p52 subunit; in [3]; in assay [4]) were -0.906 z-score, -1.02 z-score and -0.807 z-score, respectively.

In the case of GAAGTTGTCCT, the binding signal was -0.136 z-score with RELARELA (p65 homodimer); -1.05 z-score with p50p50 homodimer; -0.601 z-score with p52p52 homodimer; -0.859 z-score in assay [1]; -0.716 z-score in [2]; -0.826 z-score with RELB subunit;p50 subunit. The binding signal in the assay with RELB subunit;p52 subunit is -0.62 z-score; in [3], -0.931 z-score; in assay [4], -0.642 z-score.

Regarding CGAATCATCCC, the binding signal is -0.386 z-score with RELARELA (p65 homodimer); -0.966 z-score with p50p50 homodimer; -0.352 z-score with p52p52 homodimer; -0.734 z-score in assay [1]; -0.619 z-score in assay [2]; -0.644 z-score with RELB subunit;p50 subunit. Moreover, the binding signal with RELB subunit;p52 subunit was -0.752 z-score; in assay [3], -0.745 z-score; in assay [4], -0.523 z-score.

For the sequence AAGTTTCCCCT, the binding signal came to 1.76 z-score with RELARELA (p65 homodimer); 1.73 z-score with p50p50 homodimer; 2.41 z-score in the assay with p52p52 homodimer; 2.47 z-score in assay [1]; 2.06 z-score in assay [2]; 2.72 z-score with RELB subunit;p50 subunit. The binding signal is 2.65 z-score in the assay with RELB subunit;p52 subunit, 2.01 z-score in assay [3] and 1.96 z-score in assay [4].

Regarding GAGTAATTCCT, the binding signal with RELARELA (p65 homodimer) is 0.42 z-score; with p50p50 homodimer it was -1 z-score; with p52p52 homodimer, -0.525 z-score; in assay [1], -0.42 z-score; in [2], -0.441 z-score; with RELB subunit;p50 subunit, -0.739 z-score. The binding signal in the assay with RELB subunit;p52 subunit is -0.87 z-score; in assay [3], -0.18 z-score; in assay [4], -0.195 z-score.

Regarding AAAAAGCCCCC, the binding signal with RELARELA (p65 homodimer) stood at 1.22 z-score; with p50p50 homodimer, 1.3 z-score; in the assay with p52p52 homodimer it was 2.26 z-score; in [1], 1.98 z-score; in assay [2] it was 2.06 z-score; with RELB subunit;p50 subunit it was 2.17 z-score. Moreover, the binding signal worked out at 2.06 z-score in the assay with RELB subunit;p52 subunit, 1.43 z-score in [3] and 2.22 z-score in assay [4].
